NS1 inh = qHTS Assay for Inhibitors of Influenza NS1 Protein Function. Potency, µM (titrated, usually from 46.1 µM), without a hit: at the highest dose activity, positive = more growth. hit rate 0.4% among 270,000; calls by dose curve; note: potency is the fitted concentration of half-maximal effect; actives are rising curves; nearly all actives have a fitted effect of over 50% in size
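OD600 was taken as the measure of yeast growth restored by compound in an NS1-expressing S. cerevisiae strain. Cells had been washed out of glucose medium and diluted 1:100 into galactose -URA medium, pH 6.0.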
Pf growth 96h = Primary qHTS for delayed death inhibitors of the malarial parasite plastid, 96 hour incubation. P. falciparum luciferase reporter growth, 96 h. Potency, µM (top dose mostly 28.7 µM), for inactives: top-dose activity change, negative = inhibition, actives largely listed as inhibitors. hit rate 6.9% among 320,000. AID 504834, 2011; note: potency is the fitted concentration of half-maximal effect; % is set by controls: 0 for no effect and ±100 for the full control effect
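Two parasite generations (96 h, 37 C, 5% CO2) of compound exposure in infected erythrocytes (0.05% parasitemia, 2% hematocrit). Luciferase-reporter P. falciparum; decreased luminescence indicates inhibited growth, aimed at apicoplast-acting delayed death.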
AMA1-RON2 inh = qHTS for Inhibitors of AMA1-RON; Towards Development of Antimalarial Drug Lead: Primary Screen | Potency, µM (highest dose often 58.2 µM), inactives show at the highest dose activity change, negative = inhibition, actives largely listed as inhibitors | Plasmodium falciparum AMA1 (3D7) - RON2 peptide interaction | AlphaScreen AMA1-biotinylated RON2 peptide binding | hit rate 0.2% among 360,000;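 note: potency is the fitted concentration of half-maximal effect; 0% = vehicle wells and -100% = peptide control; nearly all actives have a fitted effect of over 45% in size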
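AMA1 (3D7) with his tag at 25 nM final met compounds first, then biotinylated RON2 peptide at 25 nM; detection used donor plus acceptor beads, 10 µg/mL apiece, read by AlphaScreen after 30 min at room temperature.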
Pf growth 48h = Primary qHTS for delayed death inhibitors of the malarial parasite plastid, 48 hour incubation; P. falciparum luciferase growth in erythrocytes, 48 h; Potency, µM (titrated, usually from 28.7 µM), for the others: at the highest dose activity change, negative = inhibition, actives largely listed as inhibitors; hit rate 5.9% among 310,000; AID 504832, 2011; note: potency is the fitted concentration of half-maximal effect; % is set by controls: 0 for no effect and ±100 for the full control effect
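A one-generation exposure of luciferase-tagged malaria parasites in RPMI 1640/Albumax erythrocyte culture, 37 C and 5% CO2. Inhibition is inferred from decreased luminescence after adding detection reagent.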
Sm TGR block = qHTS Assay for the Inhibitors of Schistosoma Mansoni Peroxiredoxins | Schistosoma mansoni thioredoxin glutathione reductase (TGR), Q962Y6 | purified TGR, DTNB reduction, TNB absorbance 405 nm | AID 485364, 2010 | Potency, µM (top dose mostly 114 µM), without a hit: at the top dose activity change, negative = inhibition, usual class: inhibitors | hit rate 3% among 360,000; note: potency is the fitted concentration of half-maximal effect; % is set by controls: 0 for no effect and ±100 for the full control effect; nearly all actives have a fitted effect of over 60% in size
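First, TGR (20 nM dispensed) and NADPH were mixed with compound. Second, a 15 min room-temperature incubation followed. Third, further NADPH and then DTNB were added to start the reaction. Finally, TNB absorbance was monitored kinetically.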
NS1 inh valid = Assay for Inhibitors of Influenza NS1 Protein Function: Hit Validation. 1,400 tested, under 10 active. activity change, negative = inhibition, % at 32.9 µM. influenza NS1 function cell assay, 15-point titration. shares compounds with NS1 inh; calls by dose curve; note: 0% is about no effect
Flu PR8 replic = Assay for Inhibitors of Influenza NS1 Protein Function: Influenza virus replication assay in MDCK cells infected with virus A/PR/8/34; MDCK infected influenza A/PR/8/34, virus titer TCID50; hits give low values; AID 504647, 2011; virus titer (log TCID50), log10 TCID50 at 5 µM; shares compounds with NS1 inh; hit rate 30% among 95; call rule not given here
* marks the source's active call; other numbers are inactive results; ? = inconclusive; . = no result given. A selection: hits, their analogues and other compounds. The true share with any hit is near 11%. Unless noted, calls come from the whole dose curve; as a rule, active = well fitted curve in the direction sought with a large enough effect; inconclusive = small, poorly fitted or top-dose-only effect, or another doubt; inactive = no such curve, though single readings can be large; an effect the other way counts as inactive or inconclusive.

SMILES | NS1 inh | Pf growth 96h | AMA1-RON2 inh | Pf growth 48h | Sm TGR block | NS1 inh valid | others
Clc1ccc(CSc2nnc(-c3ccccn3)n2Cc2ccco2)cc1Cl | . | . | 0.0% | . | . | .
Nc1nonc1-n1nnc(C(=O)N/N=C/c2cc(Br)ccc2O)c1CNc1ccccc1 | 7.9% | ? | 21.4% | ? | 1.4% | .
O=C(CSc1ccc(-c2nc3ccccc3[nH]2)cn1)Nc1ccc(S(=O)(=O)N2CCCC2)cc1 | 14.1µM* | ? | 11.2% | ? | 15.8% | 9.3
COc1ccc(CCN2CCCC(CN(C)Cc3cccc(OC)c3)C2)cc1 (stereo not given) | 11.1% | ? | -8.8% | ? | 5.4% | .
CC(C)/C=C1\CC/C(=C\c2ccc(N(C)C)cc2)C1=O | 4.9% | 42.3% | 9.6% | 85.8% | -33.3% | .
O=C(N/N=C/c1oc(O)c2ccccc12)c1ccccc1O | . | 65.1% | 97.8% | 29.6% | -1.7% | .
COc1ccc(NS(=O)(=O)c2ccc3nc(COc4cccc5ccccc45)[nH]c3c2)cc1 | 22.4µM* | ? | 21.1% | ? | -9.0% | 8.0
O=C(O)C1CCN(c2c([N+](=O)[O-])cc(C(F)(F)F)cc2[N+](=O)[O-])CC1 | -50.1% | -12.8% | 0.0% | -22.9% | 13.9% | .
NC(=O)CNC(=O)[C@@H]1CC2(CC(c3cccc([N+](=O)[O-])c3)=NO2)CN1C(=O)c1ccccc1 (stereo not given in full) | -6.6% | ? | 2.7% | 2.7% | -6.0% | .
Cc1ccc(C(=O)CSc2nnc(CNc3nc(-c4ccccc4)cs3)n2C)cc1 | 3.16µM* | 13.1µM* | 3.0% | ? | -23.0% | -16.0
C(=N\N1CCN(Cc2cccc3ccccc23)CC1)/c1cccnc1 | 10µM* | ? | ? | 14.4% | -0.9% | -5.1
NNC(=O)c1csc(Cc2c(Cl)sc3ccc(Cl)cc23)n1 | ? | -18.5% | 91.1% | -4.2% | 13.2% | -29.9
CN1CCc2c(sc3c2c(=O)n(-c2ccccc2)c2nnc(SCc4ccc(Cl)cc4)n32)C1 | 12.6µM* | . | -1.8% | ? | -22.0% | 14.1
Cc1ccccc1NC(=S)NC(C)C(c1cccs1)N1CCOCC1 (stereo not given) | 2.4% | ? | -1.1% | ? | -9.6% | .
COc1cccc(-c2cnc(C(O)c3cc(Cl)cc(Cl)c3)[nH]2)c1 (stereo not given) | . | . | 3.0% | . | . | .
c1ccc(-c2ccc(C3=Nn4c(Cn5nnc6ccccc65)nnc4SC3)cc2)cc1 | 12.6µM* | 9.28µM* | -4.1% | ? | 2.3% | ?
CCOC(CNC(=O)Cn1nc(Cc2ccncc2)c2ccccc2c1=O)OCC | -5.2% | -6.4% | -8.8% | 13.1% | -4.1% | .
Cc1ccccc1-n1nc(C(=O)O)c(C)c(C#N)c1=O | 2.82µM* | ? | 57.6% | 1.5% | -2.5% | 11.9
COc1ccc(NS(=O)(=O)c2cccc(N/C(=N\S(=O)(=O)c3ccccc3)c3ccc(F)cc3)c2)cc1 | 11.2µM* | ? | -7.9% | ? | -4.6% | 27.3
COC(=O)c1c(-c2ccsc2)sc2ccc(-c3cc(OC)c(OC)c(OC)c3)cc12 | . | . | -22.6% | . | . | .
O=C(CSc1nc2ccccc2c(=O)n1-c1ccc(F)cc1F)Nc1ccc2c(c1)CCC2 | 12.6µM* | ? | -8.4% | 9.28µM* | 8.6% | 2.3
CCOC(=O)c1ccc(NC(=O)CSc2nnc(CCc3ccc(C)o3)n2-c2ccccc2)cc1 | 1.41µM* | ? | 0.0% | ? | ? | -20.4 | Flu PR8 replic=7.66
